# Screening results as filed in PubChem.
# FLuc counter – counter-screen for miR-21 project: firefly luciferase inhibitors or activators. P08659. purified FLuc, Km substrates, luminescence inhibition. Potency, µM (highest dose often 57.5 µM), for inactives: top-dose activity change, negative = inhibition, hits mostly inhibitors. 360,000 compounds, 6.9% hits;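 further: plate controls were vehicle for no effect and reference inhibitor for full effect; nearly all actives have a fitted effect of over 55% in size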
# Target sequence (P08659 whole entry, looked up): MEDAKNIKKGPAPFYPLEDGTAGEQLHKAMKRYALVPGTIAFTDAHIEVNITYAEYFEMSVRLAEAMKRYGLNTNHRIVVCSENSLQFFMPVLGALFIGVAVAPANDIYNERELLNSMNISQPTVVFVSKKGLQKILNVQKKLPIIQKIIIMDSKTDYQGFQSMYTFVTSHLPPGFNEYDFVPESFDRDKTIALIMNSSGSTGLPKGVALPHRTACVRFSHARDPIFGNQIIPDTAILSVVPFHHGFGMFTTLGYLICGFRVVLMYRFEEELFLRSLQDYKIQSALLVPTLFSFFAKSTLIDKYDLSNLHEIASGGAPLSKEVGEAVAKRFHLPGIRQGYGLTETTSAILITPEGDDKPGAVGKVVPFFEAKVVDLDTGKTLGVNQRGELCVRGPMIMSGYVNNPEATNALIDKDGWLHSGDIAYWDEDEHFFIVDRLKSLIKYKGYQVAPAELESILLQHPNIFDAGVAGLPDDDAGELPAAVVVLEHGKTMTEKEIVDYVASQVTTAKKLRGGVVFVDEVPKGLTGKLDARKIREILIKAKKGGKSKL
#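 Purified P. pyralis luciferase, 10 nM final, with Km-level 10 uM D-luciferin and 10 uM ATP in 50 mM Tris acetate pH 7.5, 10 mM Mg acetate, 0.01% Tween-20, 0.05% BSA; 6-point qHTS titration about 60 µM downward; luminescence read.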
# Luc counter – counter-screen: inhibitors of Kinase-Glo firefly luciferase; 200,000 compounds, 0.28% hits; Potency, µM (top dose mostly 38.3 µM), for the others: at the top dose activity change, negative = inhibition, hits mostly inhibitors; Q27757; Kinase-Glo luciferase, ATP luminescence, 8 min; AID 1379; further: on the % scale 0 is the no-effect control and ±100 the full control effect; nearly all actives have a fitted effect of over 60% in size
#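 Inhibition of Kinase-Glo luciferase light generation was assessed at 10 uM ATP in pH 7.2 imidazole buffer, with luminescence measured after eight minutes at ambient temperature.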
# NPC1 promoter act – NPC1 promoter activation. 320,000 compounds, 2.4% hits. Potency, µM (highest dose often 9.22 µM), for the others: at the top dose activation, usual class: activators. AID 485313. Huh7 NPC1 promoter luciferase reporter, 24 h; further: % of control where 0% means no effect; nearly all actives have a fitted effect of over 60% in size
#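 Huh7 reporter cells (NPC1 promoter driving luciferase) are dosed with compound for 24 h at 37 °C, 5% CO2; luciferase detection reagent is then added and luminescence measured after 10 min at ambient temperature.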
# ELG1 genotox – induces genotoxicity in HEK293T cells with luciferase-tagged ELG1 | HEK293T ELG1-luciferase reporter, luminescence, 16 h | Potency, µM (highest dose often 46 µM), without a hit: at the highest dose activity change, positive = activation, usual class: activators | 330,000 compounds, 1.3% hits; further: % of control where 0% means no effect; nearly all actives have a fitted effect of over 60% in size
#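 Step 1: seed 2,000 HEK293T ELG1-luciferase cells per well. Step 2: add compound or DMSO, incubate 16 hr at 37 °C. Step 3: ONE-Glo, 30 min at room temperature, read luminescence.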
# Rab9 prom act – Rab9 promoter activation. Potency, µM (series often up to 9.22 µM), inactives show at the top dose activation, negative = inhibition, usual class: activators. Huh7 Rab9 promoter-luciferase reporter, luminescence, 24 h. 320,000 compounds, 2.8% hits; further: % of control where 0% means no effect; nearly all actives have a fitted effect of over 60% in size
#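 Cells were plated at 1500 per well in reduced-serum medium with 10% FBS and left 2 h. Compound in DMSO was then added for 24 h at 37 °C. Reporter signal was read by luminescence after 10 min with luciferase detection reagent.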
# SMN2 splice up – enhancers of SMN2 splice variant expression | HEK293 SMN2-luciferase splicing reporter, luminescence, 30-36 h | Potency, µM (doses to about 46.1 µM), without a hit: top-dose activity change, positive = activation, most hits filed as activators | 210,000 compounds, 2.8% hits | AID 1458; further: % of control where 0% means no effect; nearly all actives have a fitted effect of over 55% in size
#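 qHTS luciferase splicing reporter: luminescence rises when SMN2 exon 7 is included in transfected HEK293 cells. Compound exposure lasted 30-36 h at 37C, with 4.5 mM final sodium butyrate as control, followed by a ONE-Glo read.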
# * marks the source's active call; other numbers are inactive results; u = inconclusive; x = no result shown; [ ] = remark or other dose. This is a sample that favours compounds with a hit; in the whole collection about 7.4% have one here. The call rests on the fitted dose curve; in most records, active means well fitted curve in the direction sought with a large enough effect; inconclusive means small, poorly fitted or top-dose-only effect, or another doubt; inactive means no such curve, though single readings can be large; an effect the other way counts as inactive or inconclusive. Potency means the concentration at half of the fitted maximal effect.
SMILES,FLuc counter,Luc counter,NPC1 promoter act,ELG1 genotox,Rab9 prom act,SMN2 splice up
CC(=O)c1ccc(NC(=O)c2ccn(C(=O)OCC(C)C)n2)cc1,19µM*,-2%,4µM*,u,u,10µM*
O=C(CN1C2CCCC1CC(NC(=O)c1ccccc1)C2)Nc1ccccc1 (stereo not drawn),2%,x,-4%,-8%,-2%,x
CCOC(=O)N1CCN(c2ncnc3c2cnn3-c2ccc(Cl)cc2)CC1,7%,5%,-3%,1%,-1%,-53%
Cc1ccc(Cc2nc(-c3ccncc3)no2)cc1,-14%,0%,4%,0%,11%,2%
O=C(Cn1c(=O)nc(-c2ccccc2F)c2cc(Cl)ccc21)NCCCc1ccccc1,-3%,x,x,x,x,3%
Oc1c(Br)cc(Br)cc1-c1nc2ccccc2s1,7.6µM*,x,x,x,x,-4%
CCN(CC(=O)NCc1ccc(Cl)cc1)C(=O)/C=C/c1ccccc1,-6%,x,-2%,-1%,4%,x
Cc1cc(C=C2C(=O)c3ccccc3C2=O)c(C)n1-c1ccccc1,0.12µM*,u,8%,u,4%,-71%
O=C(CCN1C(=O)/C(=C/c2ccc3c(c2)OCO3)SC1=S)Nc1cccc(C(=O)O)c1,21µM*,x,10%,2%,0%,x
Cc1ccc(COc2ccc(-c3nnco3)cc2)cc1,9.5µM*,x,2.2µM*,u,3.5µM*,x
O=C(Nc1ccccc1Cl)c1cccc(COc2cc(Cl)ccc2Cl)c1,u,-2%,2.2µM*,u,4µM*,6.3µM*
Cc1cc(C)n(-c2nnc(NC(C)(C)C)nn2)n1,21µM*,-21%,u,u,3.2µM*,13µM*
O=C(/C=C/c1ccc2c(c1)OCO2)Nc1nc2ccccc2s1,1.2µM*,-3%,1.6µM*,18µM*,0.79µM*,3.5µM*
Cc1ccccc1NC(=O)c1c(NC(=O)Cc2ccccc2)sc2c1CCC2,-8%,x,x,x,x,-2%
Cc1ccc(CSc2nc3cccnc3n2Cc2ccc(C(=O)NCCc3cccs3)cc2)cc1,0.43µM*,x,x,x,x,x
COc1ccc(C(=O)Nc2nc(CC(=O)NCCc3cccc(OC)c3)cs2)cc1,13µM*,x,14%,-5%,1%,x
CC(=O)c1sc(NC(=O)c2ccc(F)c(F)c2)nc1C,u,-7%,u,16µM*,3.2µM*,1%
CCn1nc(C(=O)OCC(=O)N(CCC#N)c2ccccc2)c2ccccc2c1=O,2%,x,0%,3%,10%,x
C[C@H](CO)N1C[C@H](C)[C@@H](CN(C)C(=O)Nc2ccc3c(c2)OCO3)Oc2ccc(NS(=O)(=O)c3ccc(F)cc3)cc2C1=O,x,x,x,0%,x,x
C/C(=N\NC(=O)c1cc2ccccc2cc1O)c1ccccn1,4.8µM*,x,2µM*,u,-24%,x
Cc1ccc(NC(=O)c2cc(-c3ccc4c(c3)OCO4)on2)cc1C,0%,x,-1%,u,1%,x
O=C(NCC1COc2ccccc2O1)c1ccccc1 (stereo not drawn),12µM*,-2%,4µM*,u,4.5µM*,13µM*
O=C(N/N=C/c1cccc2cccnc12)c1ccccc1O,7.6µM*,x,-1%,21µM*,-9%,x
COc1ccc(C2/C(=C(\O)c3cc(C)ccc3C)C(=O)C(=O)N2CCN(C)C)cc1OC (stereo not drawn),0%,0%,6%,1%,15%,-16%
COc1ccc(OC)c2[nH]c(=O)c(CCNC(=O)Cc3cccs3)cc12,-1%,5%,2%,3%,-7%,-42%
SMILES,FLuc counter,Luc counter,NPC1 promoter act,ELG1 genotox,Rab9 prom act,SMN2 splice up
NC(=O)Nc1ccc2c(c1)OCCO2,21µM*,2%,19%,u,30%,17%
CC(=O)Nc1ccc(C(=O)CSc2ncn(-c3ccccc3)n2)cc1,-10%,-3%,18%,u,19%,7.1µM*
CC(=O)c1ccc(N=Nc2ccc(N)cc2)cc1,1.5µM*,x,0.4µM*,u,0.32µM*,x
O=C(Nc1ccc(-c2nc3ccccc3o2)cc1)c1cccnc1,2.7µM*,-7%,2.2µM*,u,1.6µM*,8.9µM*
Cc1ccccc1C(=O)O/N=C(\N)Cc1cccs1,12µM*,x,u,u,u,x
O=C(Cc1csc(NC(=O)Nc2cccc(Cl)c2)n1)NCc1ccccn1,2.7µM*,x,22%,2%,u,x
COc1cccc(/C=N/NC(=O)C(=O)N2CCCC2)c1OC,-12%,-1%,-1%,0%,3%,0%
COc1ccccc1C(=O)NNC(=O)c1ccc(Br)o1,17µM*,x,u,u,20%,x
c1ccc2oc(-c3[nH]ncc3CN3CCSCC3)cc2c1,-2%,x,1%,-1%,4%,x
Cc1ccc(S(=O)(=O)N/N=c2\oc3ccccc3cc2C(=O)Nc2cccc(C)c2)cc1,-1%,-5%,-1%,13%,-2%,12%
COc1ccc(/C=C/C(=O)Nc2ccc3c(c2)CCC3)cc1OC,19µM*,1%,0%,0%,13%,-36%
CCOc1ccc(S(=O)(=O)NCCC(=O)OCC(=O)N2CC(=O)Nc3ccccc32)cc1,1%,-1%,-7%,1%,3%,-9%
CN(C)c1ccc(/C=N/N=C2/NC(=O)/C(=C/c3ccc([N+](=O)[O-])cc3)S2)cc1,0.11µM*,-3%,u,5%,u,28%
CCCOc1ccc(NC(=O)CC2C(=O)N(c3ccccc3)C(=O)N2Cc2ccc(F)cc2)cc1 (stereo not drawn),-6%,x,x,x,x,x
CCN(CCO)Cc1csc2ccc(C(C)(C)C)cc12,1%,3%,-2%,3%,-7%,-10%
COc1cc(OC)cc(C(=O)Nc2cc(-c3nc4ccccc4s3)ccc2OC)c1,u,x,x,x,x,2%
Cc1nc(-c2cccc(NC(=O)c3ccco3)c2)cs1,u,x,0%,9%,11%,x
CCCOc1ccc(/C=N/NC(=O)c2nnn(-c3nonc3N)c2-c2cccs2)cc1OC,11µM*,x,15%,-9%,-2%,x
COCCCn1c(=N)c(C(=O)NC2CCCCC2)cc2c(=O)n3cc(C)ccc3nc21,-1%,x,x,x,x,-9%
O=C(CSc1nnc(NC(=O)Nc2ccccc2)s1)Nc1cccc(F)c1,1.5µM*,x,x,x,x,x
CCN(C(=O)c1cc2c(s1)-c1c(C)cccc1OC2)c1cc(C)ccc1C,-11%,x,x,x,x,-4%
COc1ccc(C(=O)N2CCC3(CCCN(C(=O)Nc4cccc(F)c4)C3)CC2)cc1,x,-3%,x,x,x,-6%
